From paper PMC7819943, “Rice protein-binding microarrays: a tool to detect cis-acting elements near promoter regions in rice”
Whole data set: some 39,000 sequences, median “fluorescence intensity (a.u.)” near 4,300, cut for the highest 2% near 39,000. The sample holds the highest values, similar sequences and a random draw of the others, so the mix is not that of the screen.

target: T1, OsSMF1 (Oryza sativa, UniProt Q6ZLB0 1-436); test: protein-binding microarray (RPBM); PBS, 2% BSA, 51.3 ng/ul salmon testes DNA, 50 uM zinc acetate, 200 nM TF, 25 C, 1 h; high values mean tight binding; settings: protein: recombinant; tags: N-terminal polyhistidine and DsRed monomer fusion (pET32a); chain copies: 2; label: CyDye5-dUTP incorporated in the synthesized complementary strand; 3' TTTTT single-stranded linker to array surface; dsDNA, one strand shown
T1 sequence: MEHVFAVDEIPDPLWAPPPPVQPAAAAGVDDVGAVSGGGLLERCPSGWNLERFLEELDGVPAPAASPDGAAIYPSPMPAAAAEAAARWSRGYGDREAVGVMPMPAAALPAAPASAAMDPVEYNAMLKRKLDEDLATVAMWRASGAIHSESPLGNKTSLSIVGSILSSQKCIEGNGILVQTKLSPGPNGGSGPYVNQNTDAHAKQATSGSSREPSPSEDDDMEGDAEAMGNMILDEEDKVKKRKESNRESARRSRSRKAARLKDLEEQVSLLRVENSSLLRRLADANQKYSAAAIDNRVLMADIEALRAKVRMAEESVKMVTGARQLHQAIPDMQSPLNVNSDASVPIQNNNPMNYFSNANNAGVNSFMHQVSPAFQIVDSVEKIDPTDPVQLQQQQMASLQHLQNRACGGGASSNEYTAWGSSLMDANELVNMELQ
Procedure, shortened: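 Binding signal is defined as the fluorescence intensity of each feature in arbitrary units, read on an Axon 4000B scanner. Transcription factors with N-terminal polyhistidine and DsRed fusions came from E. coli BL21-CodonPlus and were purified on Ni–NTA. They were incubated at 200 nM for 1 h at 25 °C on a custom Agilent array that had been made double-stranded with Cy5-dUTP, with 50 µM zinc acetate present, and the array was washed.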

Sequence	binding signal
GCTAGCACTCGCCTCCCTCTGCGCCCACGCCACGCTGTGGCGGAGTCACCTAGTGCAG	4110 fluorescence intensity (a.u.)
CCTTCCACATATGCTCATTCGAAAGTAACAAATTCACTCGCGGAGTCACCTAGTGCAG	3190 fluorescence intensity (a.u.)
GCCAGGCGACGCGACGAGTCAGCTCAGCTCGCGCCCGCGGCGGAGTCACCTAGTGCAG	3700 fluorescence intensity (a.u.)
ACAAACCGAGGAGGAGGAGGAGGGCCCACCAGCCACCACGCGGAGTCACCTAGTGCAG	3310 fluorescence intensity (a.u.)
CACACGCAAAGCTGCAAAAGTTGAATTCCATTATTCCACACGGAGTCACCTAGTGCAG	65500 fluorescence intensity (a.u.)
CGCGGATCGGCCGCGAGGCGCACGTGGACATCACCACCAACGGAGTCACCTAGTGCAG	4220 fluorescence intensity (a.u.)
CCCTCGCCGCCACGGCGAACCCCTCGCCGCCGCCACCGCCCGGAGTCACCTAGTGCAG	3570 fluorescence intensity (a.u.)
ACGTCCACGAGTCCATGTCATGACACACCCCAAGTTGCTGCGGAGTCACCTAGTGCAG	5510 fluorescence intensity (a.u.)
GCAGGAGCAAAGCGCTTACTTTTGCCTCACACTGTATAGTCGGAGTCACCTAGTGCAG	45400 fluorescence intensity (a.u.)
AGGGATTATGTGTGTGTAAGATATTTGTGACTAGTTTATTCGGAGTCACCTAGTGCAG	3630 fluorescence intensity (a.u.)
CTGGGAAATAGTGCTGCAGAGTCACTAGTTAGATCGAAATCGGAGTCACCTAGTGCAG	3980 fluorescence intensity (a.u.)
CTCACCACCACCGTCGTCATCGTCGTCGTCACCCTCCTCCCGGAGTCACCTAGTGCAG	6620 fluorescence intensity (a.u.)
CAGTAAGCTAGCAAACAAACACACAAGAATATTTGTGATCCGGAGTCACCTAGTGCAG	39900 fluorescence intensity (a.u.)
CATAGTGCAGGGGAGAAGCCAGGGAAGAGGGAGGTGACGTCGGAGTCACCTAGTGCAG	3290 fluorescence intensity (a.u.)
TTTATCTAATTAAAATATATTTATAGCTGACTAATAGTCTCGGAGTCACCTAGTGCAG	3480 fluorescence intensity (a.u.)
GAAGTGGCGGCCCTTGGCGGAGAGAATGGCATGGCGAGAGCGGAGTCACCTAGTGCAG	65100 fluorescence intensity (a.u.)
GGGGTGAGGTGAGGTTACCACGTCGGCGACGGTGAGGAAGCGGAGTCACCTAGTGCAG	6110 fluorescence intensity (a.u.)
CACAAGTTCTCCTACGCTGACTCCTCTCTTGGAACTTCAGCGGAGTCACCTAGTGCAG	5030 fluorescence intensity (a.u.)
AACATCATATATTGATGATTATTTGCTGCATAAGGAGATGCGGAGTCACCTAGTGCAG	4070 fluorescence intensity (a.u.)
ATACTATGTTAATTTGTCTGTGTCCTAATGACGCACCATACGGAGTCACCTAGTGCAG	4820 fluorescence intensity (a.u.)
GGCAAACCAGTAACTAGAAACCACGTTATTCAAAAGCATTCGGAGTCACCTAGTGCAG	3940 fluorescence intensity (a.u.)

Sequence	binding signal
TTCTACTATGTCATTCTAGTACTATATAAAACTACTATGCCGGAGTCACCTAGTGCAG	3690 fluorescence intensity (a.u.)
ATTAATAGCAGTGACGTCTTGCACATACTGTATGAGTCATCGGAGTCACCTAGTGCAG	11000 fluorescence intensity (a.u.)
AAATTGAGTTGAAAATTTTCAAATCTCGACTTGAAAGTTTCGGAGTCACCTAGTGCAG	21800 fluorescence intensity (a.u.)
GTCCGATCGGACGCACCACGCATCCTAGCCGTCCACGCCACGGAGTCACCTAGTGCAG	3180 fluorescence intensity (a.u.)
CATATTATAAAATGTTGTGCTAATTATTATCGGTGTATATCGGAGTCACCTAGTGCAG	22300 fluorescence intensity (a.u.)
CGCACTTCCGTCGCCTCCCCGCATCGCGTCGTACAACGGGCGGAGTCACCTAGTGCAG	18300 fluorescence intensity (a.u.)
TAAACTCTTTCTGTGAGTCAGCACAATAGCCCATCGTGCCCGGAGTCACCTAGTGCAG	18700 fluorescence intensity (a.u.)
TCACGAGCCGACACGTGTCTCCTGACGTGGTACCCTTTCCCGGAGTCACCTAGTGCAG	21900 fluorescence intensity (a.u.)
TTCATAAAACTCCACCTGATCCGAATTACTCTACCAATAACGGAGTCACCTAGTGCAG	4490 fluorescence intensity (a.u.)
TTACACGTTAAGAAAGTGCTAAGTAAACAAGACTGCCTGACGGAGTCACCTAGTGCAG	17700 fluorescence intensity (a.u.)
CAACATGCACGTACTACGTGTGCTTGCATTGCATGCATGCCGGAGTCACCTAGTGCAG	4450 fluorescence intensity (a.u.)
TCACGCTCTCAACGCTGCTGTGTCACGTCACGTCACGCGCCGGAGTCACCTAGTGCAG	16400 fluorescence intensity (a.u.)
GTGTGAAACTCATACAAATATAAAATTACTGAACTACCGTCGGAGTCACCTAGTGCAG	49600 fluorescence intensity (a.u.)
GTAACGTACGACCGTTGTCATCGTAGACGCTTCCCGGATTCGGAGTCACCTAGTGCAG	45700 fluorescence intensity (a.u.)
TGGCACATTCTCATCGTATTTTCTTGTTGCTCTATGTATGCGGAGTCACCTAGTGCAG	3180 fluorescence intensity (a.u.)
ATTGATCACTCGGACGTCACCAAACGATCGATAAACTCGTCGGAGTCACCTAGTGCAG	5630 fluorescence intensity (a.u.)
TCGATCGACATGGTGAATTGGCGATCGGGTTGGCTCGGCTCGGAGTCACCTAGTGCAG	3170 fluorescence intensity (a.u.)
CACCAGCACATAAACACAAACCCACAGAAGACATTGCATTCGGAGTCACCTAGTGCAG	5420 fluorescence intensity (a.u.)
AGGAGGGTGGAGCTGTGCCAAACAGACCCTAAGTGTTTTCCGGAGTCACCTAGTGCAG	62100 fluorescence intensity (a.u.)
CGCTCATGAAGCTCCTTCCCTACGCGCGCTCGCCGAATCGCGGAGTCACCTAGTGCAG	44000 fluorescence intensity (a.u.)
AGCTTACTATGATACCGATGAACACGTTATGACAACAAACCGGAGTCACCTAGTGCAG	3880 fluorescence intensity (a.u.)
